Test [1] addresses Galactokinase (Homo sapiens) (UniProt P51570). Description: qHTS Validation Assay for Inhibitors of Human Galactokinase (GALK) (AID 493189). Further: 0% is about no effect. A digest of the protocol:
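Compounds were pin-transferred into ATP buffer, then GALK-galactose mix was added (final 5 nM enzyme, 100 uM galactose, 35 uM ATP). After 1 h at room temperature, remaining ATP was measured luminescently.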
A general note: qHTS replaces the single test concentration by a dilution series.

Test [2] can be described thus: Validation screen for small molecules that induce DNA re-replication in SW480 colon adenocarcinoma cells (AID 504364). Further: 0% is about no effect. A digest of the protocol:
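Cells are treated 48 hr with test compound, stained 40 min with Hoechst at 37 C, and scanned for nuclear fluorescence; compounds inducing re-replication increase nuclei with elevated intensity.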

For test [3], the target named is Peptidyl-prolyl cis-trans isomerase NIMA-interacting 1 (Homo sapiens) (UniProt Q13526). Briefly: qHTS Validation Assay to Find Inhibitors of Pin1 (AID 504536; active means well fitted inhibition curve with a large enough effect in the polarisation, with a control signal flat, not every such curve was filed as active; the % refers to the polarisation; further: potency means the concentration at half of the fitted maximal effect). Put shortly: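 Fluorescence polarization competition: compounds (titration) displace HiFluor-488-labeled Pin1-1b peptide from Pin1 (0.3 uM final) in pH 7.5 HEPES buffer with DTT, 10 min at room temperature; %Activity normalized to no-enzyme wells, curves fitted.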
Peptidyl-prolyl cis-trans isomerase NIMA-interacting 1 (Homo sapiens), sequence (Q13526 whole entry, looked up): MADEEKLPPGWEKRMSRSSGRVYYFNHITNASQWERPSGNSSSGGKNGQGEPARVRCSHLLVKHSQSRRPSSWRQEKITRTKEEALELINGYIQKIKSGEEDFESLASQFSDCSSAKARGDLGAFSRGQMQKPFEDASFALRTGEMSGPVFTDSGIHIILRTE

The target of test [4] is Phosphoglycerate kinase, glycosomal (Trypanosoma brucei brucei) (UniProt P07378). Description: qHTS Validation Assay to Find Inhibitors of Phosphoglycerate Kinase (AID 504547). Further: potency means the concentration at half of the fitted maximal effect. A digest of the protocol: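 PGK activity was coupled to GAPDH (100nM final), which generates the unstable substrate 1,3-bisphosphoglycerate in-well. Reactions ran 60 minutes at room temperature in 100mM TEA pH 7.6, 5mM MgCl2, 0.01% Tween-20, then Kinase-Glo Plus luminescence was read.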
Phosphoglycerate kinase, glycosomal (Trypanosoma brucei brucei), sequence (P07378 whole entry, looked up): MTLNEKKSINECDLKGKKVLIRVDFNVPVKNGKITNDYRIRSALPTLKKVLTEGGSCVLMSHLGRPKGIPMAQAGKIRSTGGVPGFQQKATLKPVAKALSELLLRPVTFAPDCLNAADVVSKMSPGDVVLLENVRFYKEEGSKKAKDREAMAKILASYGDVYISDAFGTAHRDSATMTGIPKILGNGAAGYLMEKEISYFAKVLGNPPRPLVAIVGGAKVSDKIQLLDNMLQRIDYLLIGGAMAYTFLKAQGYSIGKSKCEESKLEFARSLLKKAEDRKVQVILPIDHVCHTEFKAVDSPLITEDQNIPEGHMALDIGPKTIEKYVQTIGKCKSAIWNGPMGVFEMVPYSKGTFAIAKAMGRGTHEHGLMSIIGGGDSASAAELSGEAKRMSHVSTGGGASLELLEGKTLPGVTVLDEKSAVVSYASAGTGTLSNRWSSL

For test [5], the target named is phosphoglycerate mutase (Leishmania major) (UniProt Q4Q090). Briefly: qHTS Validation Assay to Find Inhibitors of Phosphoglycerate Mutase (AID 504548). Further: series mostly up to about 58 µM; on the % scale 0 is the no-effect control and ±100 the full control effect. The settings on record: Potency: inhibition qHTS. A digest of the protocol:
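Lm PGAM 1.25nM final; 100 mM TEA pH 7.6, 5 mM MgCl2, 0.01% Tween-20; 45 min RT; Kinase-GloPlus, 10 min; end-point luminescence. Enzyme-free wells as negative controls.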

A short description of test [6]: Inducers of the Endoplasmic Reticulum Stress Response (ERSR) in human glioma: Validation (AID 504836). Further: 0% is about no effect. Put shortly: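 Stably transfected U87-MG glioma cells carrying a GRP78-based luciferase sensor; 16 h compound incubation. Luminescence end-point read 10 min after Bright-Glo addition at room temperature.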
The target of test [7] is Ubiquitin carboxyl-terminal hydrolase 1 (Homo sapiens) (UniProt O94782). Description: Inhibitors of USP1/UAF1: Pilot qHTS (AID 504865).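 Further: rhodamine fluorescence freed from ubiquitin-rhodamine substrate followed over time; top concentration of the series differs between compounds; on the % scale 0 is the no-effect control and ±100 the full control effect; nearly all actives have a fitted effect of over 35% in size.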 Put shortly:
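Kinetic fluorescence assay: 1nM USP1/UAF1, 15 min compound preincubation, then 150nM Ub-Rho; 480/540 nm.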

The nature of test [8]: qHTS for Inhibitors of ATXN expression: Validation of Cytotoxic Assay (AID 588349).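 Further: cells exposed to compound for 72 hr; on the % scale 0 is the no-effect control and ±100 the full control effect.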 A digest of the protocol: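 HEK293, compound dose series, 72 hr / 37 degrees C; viability via CellTiter Glo (intracellular ATP).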
A short description of test [9]: qHTS for Inhibitors of ATXN expression: Validation (AID 588378). Further: series mostly up to about 57 µM; on the % scale 0 is the no-effect control and ±100 the full control effect; nearly all actives have a fitted effect of over 75% in size. A digest of the protocol: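 Validation of ATXN2 expression inhibitors uses a cell-based luciferase fusion reporter in HEK293 cells, with 24 h compound exposure and paired viability (fluorescence) and reporter (luminescence) end-point reads.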
Test [10] has as its target DNA dC->dU-editing enzyme APOBEC-3G (Homo sapiens) (UniProt Q9HC16). Briefly: qHTS for inhibitors of Vif-A3G interactions: Validation (AID 588379). Further: 0% is about no effect. Put shortly: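 HeLa cells stably expressing Vif and A3G-eYFP, 700 cells/well, incubated overnight at 37 deg C, then exposed to compound overnight at 37 deg C. Inhibition of Vif-mediated degradation read as increased yellow fluorescence (Ex 488/Em 500-530) by laser-scanning cytometry.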

For test [11], the target named is Estrogen receptor (Homo sapiens) (UniProt P03372). Description: qHTS assay for small molecule antagonists of estrogen receptor alpha signaling (AID 588513; active means well fitted curve in the direction sought with a large enough effect in the signal ratio, with a control signal flat, not every such curve was filed as active; the % refers to the signal ratio; further: on the % scale 0 is the no-effect control and ±100 the full control effect). Put shortly:
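Cells were plated at 5000/well and incubated 4 h at 37 C. Compounds were added as 1:2 dilution series, duplicates. 17-beta-estradiol (0.5nM final) was added for 18 h before CCF4 detection.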

For test [12] the target is unchanged. Description: qHTS assay for small molecule agonists of estrogen receptor alpha signaling (AID 588514; calls by dose curve;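 further: 0% = vehicle only and 100% = reference agonist; nearly all actives have a fitted effect of over 70% in size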). Put shortly:
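Reporter-gene assay. […] controls beta-lactamase in HEK 293 GripTite cells; after 18 hrs with compound, CCF4 substrate is added for 2 hrs and fluorescence is read.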

Test [13] deals with Glucocorticoid receptor (Homo sapiens) (UniProt P04150). Briefly: qHTS assay for small molecule agonists of glucocorticoid receptor signaling (AID 588532; active means well fitted curve in the direction sought with a large enough effect in the signal ratio, with a control signal flat; the % refers to the signal ratio;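 further: 100% = dexamethasone at 0.1 µM and 0% = DMSO only wells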). The settings on record: HeLa MMTV-bla, beta-lactamase ratio, agonist, 18 h; stronger effect = higher value; percent of dexamethasone control, DMSO zero. Put shortly:
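Cells were plated and rested 3-5 h at 37 C, compounds were added in titration and incubated 18 h, then CCF4 substrate was loaded for 2 h at RT before reading blue/green fluorescence. EC50 came from Hill-equation fitting.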

The target is the same in test [14]. Description: qHTS assay for small molecule antagonists of glucocorticoid receptor signaling (AID 588533; active means well fitted inhibition curve with a large enough effect in the signal ratio, with a control signal flat, not every such curve was filed as active; the % refers to the signal ratio;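 further: cells stimulated with 2 nM dexamethasone as agonist; on the % scale 0 is the no-effect control and ±100 the full control effect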). A digest of the protocol:
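Antagonist-mode qHTS: compound titrations added to GRE-bla HeLa cells, then dexamethasone 2 nM final; 18 h, 37 C. CCF4 FRET fluorescence normalized to dexamethasone and DMSO; IC50 from Hill fit.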

Test [15] deals with Peroxisome proliferator-activated receptor delta (Homo sapiens) (UniProt Q03181). Briefly: qHTS assay for small molecule agonists of peroxisome proliferator-activated receptor delta signaling (AID 588534; calls by dose curve;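 further: 0% = DMSO basal wells and 100% = positive control agonist at 10 µM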). Put shortly:
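Reporter cells were plated and held 5 hrs at 37 C before compounds were added. After 18 hrs at 37 C, CCF4 dye was loaded for 2 hrs at RT and fluorescence measured.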

In test [16] the target is Bile acid receptor (Homo sapiens) (UniProt Q96RI1). Description: qHTS assay for small molecule antagonists of farnesoid X receptor signaling (AID 588526; calls by dose curve; further: on the % scale 0 is the no-effect control and ±100 the full control effect). A digest of the protocol:
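Antagonist mode: titrated compounds tested against chenodeoxycholic acid stimulation (normalized to 50 uM CDCA and DMSO) in GeneBLAzer HEK293T cells for 16 h. Beta-lactamase read by CCF4 fluorescence; IC50 from Hill fits.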

Values without a mark were called inactive. Inconclusive results are not listed. Calls of active or inactive are those of the source. Unless noted, the call rests on the fitted dose curve; in most records, active means well fitted curve in the direction sought with a large enough effect; inconclusive means small, poorly fitted or top-dose-only effect, or another doubt; inactive means no such curve, though single readings can be large; an effect the other way counts as inactive or inconclusive.

Ubiquitin carboxyl-terminal hydrolase 1 (Homo sapiens), sequence (O94782 whole entry, looked up): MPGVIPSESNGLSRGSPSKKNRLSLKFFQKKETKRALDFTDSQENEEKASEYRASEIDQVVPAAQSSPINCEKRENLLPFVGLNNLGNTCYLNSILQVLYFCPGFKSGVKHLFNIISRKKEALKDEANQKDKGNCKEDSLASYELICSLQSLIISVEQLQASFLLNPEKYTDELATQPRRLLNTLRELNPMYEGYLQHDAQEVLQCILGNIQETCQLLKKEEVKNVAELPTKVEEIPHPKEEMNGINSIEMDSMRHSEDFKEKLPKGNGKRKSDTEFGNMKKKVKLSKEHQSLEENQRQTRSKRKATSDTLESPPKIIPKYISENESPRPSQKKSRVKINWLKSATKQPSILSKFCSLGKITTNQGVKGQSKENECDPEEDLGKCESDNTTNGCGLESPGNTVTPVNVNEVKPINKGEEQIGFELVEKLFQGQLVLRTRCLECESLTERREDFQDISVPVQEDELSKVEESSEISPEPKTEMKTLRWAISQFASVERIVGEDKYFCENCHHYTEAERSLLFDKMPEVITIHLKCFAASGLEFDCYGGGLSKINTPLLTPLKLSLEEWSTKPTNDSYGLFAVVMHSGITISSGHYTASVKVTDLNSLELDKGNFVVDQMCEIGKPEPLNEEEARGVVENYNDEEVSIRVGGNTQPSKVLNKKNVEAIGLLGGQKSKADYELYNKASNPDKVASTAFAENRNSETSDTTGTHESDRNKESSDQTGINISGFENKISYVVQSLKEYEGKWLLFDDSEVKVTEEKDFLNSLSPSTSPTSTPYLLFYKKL
phosphoglycerate mutase (Leishmania major), sequence (Q4Q090 1-553): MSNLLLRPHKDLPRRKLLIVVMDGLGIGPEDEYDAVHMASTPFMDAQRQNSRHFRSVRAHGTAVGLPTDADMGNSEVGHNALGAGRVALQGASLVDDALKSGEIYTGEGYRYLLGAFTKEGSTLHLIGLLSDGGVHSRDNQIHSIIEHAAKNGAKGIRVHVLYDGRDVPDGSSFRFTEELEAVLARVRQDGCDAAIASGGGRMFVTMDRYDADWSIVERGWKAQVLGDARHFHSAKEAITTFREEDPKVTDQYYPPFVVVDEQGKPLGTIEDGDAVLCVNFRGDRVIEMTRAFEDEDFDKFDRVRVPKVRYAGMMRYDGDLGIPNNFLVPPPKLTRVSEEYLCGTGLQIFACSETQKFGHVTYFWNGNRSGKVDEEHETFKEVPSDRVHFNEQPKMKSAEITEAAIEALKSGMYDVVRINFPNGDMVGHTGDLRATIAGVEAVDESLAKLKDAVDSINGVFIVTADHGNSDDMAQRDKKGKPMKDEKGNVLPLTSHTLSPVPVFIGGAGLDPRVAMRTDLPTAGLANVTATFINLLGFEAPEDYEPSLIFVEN
Estrogen receptor (Homo sapiens), sequence (P03372 whole entry, looked up): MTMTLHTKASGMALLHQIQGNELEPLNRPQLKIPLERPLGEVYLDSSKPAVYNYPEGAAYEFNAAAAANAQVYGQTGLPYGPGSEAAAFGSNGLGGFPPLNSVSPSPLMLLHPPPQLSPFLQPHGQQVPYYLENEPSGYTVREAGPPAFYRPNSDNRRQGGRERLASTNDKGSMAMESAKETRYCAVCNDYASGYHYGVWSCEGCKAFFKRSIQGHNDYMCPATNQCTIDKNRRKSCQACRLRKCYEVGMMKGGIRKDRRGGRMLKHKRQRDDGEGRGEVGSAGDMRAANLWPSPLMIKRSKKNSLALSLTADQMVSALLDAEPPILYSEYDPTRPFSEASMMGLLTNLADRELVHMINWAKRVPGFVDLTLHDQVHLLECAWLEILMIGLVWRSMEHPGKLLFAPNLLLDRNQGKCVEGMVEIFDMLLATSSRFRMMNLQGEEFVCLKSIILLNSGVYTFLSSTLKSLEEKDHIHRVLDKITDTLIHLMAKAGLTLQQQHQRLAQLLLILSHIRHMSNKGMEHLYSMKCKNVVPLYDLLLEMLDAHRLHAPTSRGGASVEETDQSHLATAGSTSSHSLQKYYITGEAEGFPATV
Glucocorticoid receptor (Homo sapiens), sequence (P04150 whole entry, looked up): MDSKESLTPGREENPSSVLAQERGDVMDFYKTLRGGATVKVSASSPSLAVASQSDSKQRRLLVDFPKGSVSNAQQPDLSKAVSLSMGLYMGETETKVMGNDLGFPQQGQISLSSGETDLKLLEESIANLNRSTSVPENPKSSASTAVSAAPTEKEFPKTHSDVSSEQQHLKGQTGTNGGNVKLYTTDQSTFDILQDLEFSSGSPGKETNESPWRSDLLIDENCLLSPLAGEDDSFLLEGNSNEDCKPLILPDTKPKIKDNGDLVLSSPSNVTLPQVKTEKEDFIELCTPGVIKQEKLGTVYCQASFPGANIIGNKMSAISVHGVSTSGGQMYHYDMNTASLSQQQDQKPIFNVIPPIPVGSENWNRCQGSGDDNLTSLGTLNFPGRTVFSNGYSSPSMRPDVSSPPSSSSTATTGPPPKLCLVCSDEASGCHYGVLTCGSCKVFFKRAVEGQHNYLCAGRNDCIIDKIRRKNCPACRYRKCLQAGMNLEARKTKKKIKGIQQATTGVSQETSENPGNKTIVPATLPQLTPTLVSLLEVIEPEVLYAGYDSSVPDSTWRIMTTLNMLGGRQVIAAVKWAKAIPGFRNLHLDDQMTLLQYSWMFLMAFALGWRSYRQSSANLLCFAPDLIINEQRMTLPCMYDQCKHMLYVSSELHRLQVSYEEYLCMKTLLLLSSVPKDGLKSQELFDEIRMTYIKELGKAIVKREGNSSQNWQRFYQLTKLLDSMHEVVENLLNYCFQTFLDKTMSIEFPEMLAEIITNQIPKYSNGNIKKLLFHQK
DNA dC->dU-editing enzyme APOBEC-3G (Homo sapiens), sequence (Q9HC16 whole entry, looked up): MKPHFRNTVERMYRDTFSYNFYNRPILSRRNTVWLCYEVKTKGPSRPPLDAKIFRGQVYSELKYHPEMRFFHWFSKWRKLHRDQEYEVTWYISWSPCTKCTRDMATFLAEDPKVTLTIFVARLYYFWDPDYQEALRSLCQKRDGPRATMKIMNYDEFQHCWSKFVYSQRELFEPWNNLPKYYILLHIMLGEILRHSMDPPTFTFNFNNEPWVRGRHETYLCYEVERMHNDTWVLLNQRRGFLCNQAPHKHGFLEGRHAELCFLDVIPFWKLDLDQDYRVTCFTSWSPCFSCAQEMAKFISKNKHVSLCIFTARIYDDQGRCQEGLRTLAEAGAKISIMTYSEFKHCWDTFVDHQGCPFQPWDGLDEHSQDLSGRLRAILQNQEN
Galactokinase (Homo sapiens), sequence (P51570 whole entry, looked up): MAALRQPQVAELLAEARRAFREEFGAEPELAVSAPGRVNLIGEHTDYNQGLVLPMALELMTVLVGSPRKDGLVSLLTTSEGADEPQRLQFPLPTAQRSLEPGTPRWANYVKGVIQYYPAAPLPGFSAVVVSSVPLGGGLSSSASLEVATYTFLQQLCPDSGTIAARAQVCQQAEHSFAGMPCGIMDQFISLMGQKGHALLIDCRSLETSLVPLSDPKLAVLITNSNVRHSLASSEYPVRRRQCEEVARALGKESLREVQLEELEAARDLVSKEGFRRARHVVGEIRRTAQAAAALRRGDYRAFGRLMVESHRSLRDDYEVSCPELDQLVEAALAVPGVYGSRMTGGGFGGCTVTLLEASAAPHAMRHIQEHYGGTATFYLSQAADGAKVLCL
Peroxisome proliferator-activated receptor delta (Homo sapiens), sequence (Q03181 whole entry, looked up): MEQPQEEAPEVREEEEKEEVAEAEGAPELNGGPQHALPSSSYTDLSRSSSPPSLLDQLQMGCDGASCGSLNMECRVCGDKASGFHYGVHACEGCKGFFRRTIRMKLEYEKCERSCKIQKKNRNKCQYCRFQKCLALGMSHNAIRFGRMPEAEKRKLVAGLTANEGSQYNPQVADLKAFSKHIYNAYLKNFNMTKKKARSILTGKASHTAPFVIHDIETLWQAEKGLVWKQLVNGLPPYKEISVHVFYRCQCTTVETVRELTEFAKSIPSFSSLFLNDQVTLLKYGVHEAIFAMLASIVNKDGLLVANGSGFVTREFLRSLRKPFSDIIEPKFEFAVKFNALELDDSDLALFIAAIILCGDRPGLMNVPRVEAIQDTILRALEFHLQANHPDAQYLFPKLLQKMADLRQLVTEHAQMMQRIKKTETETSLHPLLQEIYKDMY

Take `CCN(CCCl)Cc1ccccc1Br`: the result in test [1] and in test [6] was inactive. The Potency entry in [2], in test [3], in test [4], in test [5], in [7] and in [8] was “inactive” in each case. The Potency result in test [9] is “inactive”.
With `C[N+](C)(C)CC#CCN1CCCC1=O`, the outcome in [1], in [6] and in [10] was inactive. The Potency result in test [2], in test [3], in test [4], in [5], in test [7] and in test [8] was “inactive” in each case. Moreover, the Potency entry in [9] was “inactive”.
With `NC(=O)c1cc(N2CC2)c([N+](=O)[O-])cc1[N+](=O)[O-]`, the molecule was called inactive in test [1] and in [6]. Further, the Potency entry in test [2], in test [3], in test [4], in test [5], in [7] and in test [8] was “inactive” in each case. The Potency entry in test [9] is “inactive”.
For `CC(N)[C@H](O)c1ccc(O)c(O)c1` (stereo partly specified), the call in [1] and in test [6] was inactive. Also, the Potency entry in test [2], in [5], in test [7], in [8] and in [9] was “inactive” each time. Further, the Potency in [3] is 13.5 µM (active); in test [4], 7.57 µM (active).
With `COc1ccc(CNC(=O)/C=C/c2ccc3[nH]cc(CCN(C)C)c3c2)cc1`, the outcome in test [1] and in [6] was inactive. Besides, the Potency result in test [2], in test [3], in test [4], in [5], in test [7] and in test [8] was “inactive” each time.
`CCCN1CCCC2Cc3[nH]ncc3CC21` (stereo unspecified): in test [1], the call was inactive. For the same molecule, the Potency entry in test [2] is “inactive”.
As to `Clc1ccc(N2CC3CCC(C2)N3)nn1`, the call in test [1] and in test [6] was inactive. In addition, the Potency result in [2], in test [3], in [4], in test [5], in test [7] and in test [8] was “inactive” in each case. Further, the Potency result in [9] was “inactive”.
For the molecule `NCCc1ccc(S(=O)(=O)F)cc1`, the molecule was classed as inactive in test [1] and in test [6]. Also, the Potency entry in [2], in test [3], in test [4], in test [5], in test [7] and in [8] was “inactive” throughout. In addition, the Potency result in test [9] was “inactive”.
As to `NCC(O)c1cc(O)c(O)cc1F` (stereo unspecified), the outcome in test [1] and in test [6] was inactive. The Potency result in test [2], in test [3], in [5], in test [7], in test [8] and in [9] was “inactive” throughout. Also, in [4], the Potency was 21.3 µM (active).
Take `C=CCN1CCC23c4c5ccc(O)c4O[C@H]2C(=O)CC[C@@]3(O)C1C5` (stereo partly specified): the result in test [1] and in test [6] was inactive. Also, the Potency entry in test [2], in test [3], in test [4], in test [5], in test [7] and in test [8] was “inactive” each time. Further, the Potency entry in test [9] was “inactive”.
`N#CC(C#N)=Cc1cc(O)c(O)c(O)c1`: the call in test [1] was inactive.
On to `NC(=O)c1ccc(OCC(O)CN2CC=C(c3ccc(F)cc3)CC2)cc1` (stereo unspecified), for which the molecule was classed as inactive in test [1] and in test [6]. The Potency entry in test [2], in test [3], in [4], in [5], in [7] and in [8] was “inactive” each time. Besides, the Potency result in [9] was “inactive”.
Turning to `CC(=O)NBr`, the result in test [1] and in test [6] was inactive. Besides, the Potency entry in test [2], in test [3], in [4], in test [5], in test [7] and in [8] was “inactive” throughout. Further, the Potency result in [9] was “inactive”.
As to `NCCc1c[nH]c2ccc(C(N)=O)cc12`, the outcome in test [1], in test [6] and in test [10] was inactive. Also, the Potency result in test [2], in test [3], in [4], in [5], in test [7] and in test [8] was “inactive” throughout. Besides, the Potency result in test [9] was “inactive”.
`N[C@@H](CCl)C(=O)O`: the outcome in [1] and in test [6] was inactive. Moreover, the Potency result in test [2], in [3], in [4], in test [5], in test [7] and in test [8] was “inactive” throughout. The Potency entry in test [9] was “inactive”.
`CN1C2CCC1CC(OC(c1ccccc1)c1ccccc1N)C2` (stereo unspecified): the result in test [1] and in test [6] was inactive. Besides, the Potency result in [2], in test [3], in [4], in [5] and in [7] was “inactive” throughout.
Consider `c1ccc2c(N3CCNCC3)cccc2c1`, for which, in test [1], the call was inactive. Moreover, the Potency result in test [2], in test [3], in test [4], in test [5], in [7] and in [8] was “inactive” in each case.
Consider `COc1ccc2c(c1)[C@@]13CCCC[C@H]1[C@@H](C2)NCC3`, for which the result in [1] and in test [6] was inactive. Further, the Potency result in test [2], in test [3], in test [4], in [5] and in test [8] was “inactive” throughout.
Consider `NNC(N)=O`, for which the outcome in test [1] and in test [15] was inactive. The Potency result in test [2], in [3], in [4], in [5], in [7] and in test [8] was “inactive” each time. Moreover, the Potency entry in test [9], in test [11], in test [12] and in test [14] was “inactive” in each case. For the same molecule, the activation in test [13] is -1.3%.
Consider `C=CCN1CC[C@]23c4c5ccc(O)c4O[C@H]2/C(=N/NC(=O)c2ccccc2)CC[C@@]3(O)[C@H]1C5`, for which the result in test [1] and in test [6] was inactive. In addition, the Potency result in test [2], in test [3], in test [5], in test [7], in [8] and in [9] was “inactive” throughout.
For `CCS(=O)(=O)Nc1cccc(C(=C2CCCCC2)c2cnc[nH]2)c1`, the molecule was called inactive in [1] and in test [6]. Further, the Potency entry in test [2], in [3], in test [5], in [7], in [8] and in [9] was “inactive” in each case.
For the molecule `N[C@@H](Cn1oc(=O)[nH]c1=O)C(=O)O`, the call in test [1] and in test [10] was inactive. For the same molecule, the Potency result in [2], in [3], in test [4], in test [5], in test [7] and in test [8] was “inactive” throughout. The Potency entry in test [9] is “inactive”.
With `COc1cc(CC(C)N)c(OC)cc1I` (stereo unspecified), the molecule was classed as inactive in [1] and in test [6]. Moreover, the Potency result in [2], in test [3], in test [5] and in [7] was “inactive” in each case.
`CCOC(=O)c1ncn2c1[C@@H]1CCCN1C(=O)c1cc(OC)ccc1-2`: the call in [1] was inactive. Further, the Potency entry in test [2], in test [3], in test [4], in test [5], in [7] and in test [8] was “inactive” in each case. The Potency entry in test [9] was “inactive”.
Regarding `CN1CCc2cccc(Cl)c2CC1`, the molecule was called inactive in test [1]. Also, the Potency result in test [2], in test [3], in test [4], in test [5], in [7] and in [8] was “inactive” in each case. For the same molecule, the Potency entry in test [9] is “inactive”.
Consider `O=C(O)c1cc[c]([Hg][Cl])cc1`, for which the call in test [1] and in test [6] was inactive. Further, the Potency result in test [2], in test [3], in test [4], in [12], in [16] and in [14] was “inactive” in each case. Also, the activation in test [13] was 5.77%.

Source of the values: PubChem BioAssay (NCATS).
